Among all 5,500 compounds or so, about 2,000 (36%) were called active. Not shown: some 18% with an inconclusive outcome. No stated cut-off is given here; in the data, active means normalized growth mostly below about 0.91 (no sharp cut-off); inconclusive means no clear call, values can overlap the other calls; inactive means mostly above about 0.92. The list shows a part of the results.
Assay: chemical genetic growth profiling, strain panel (AID 1159580);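 further: tested at 20 µM; growth read once vehicle control cultures reached saturation at 30 °C; 1 = growth at the plate median or of vehicle wells; lower values mean less growth of the strain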
Details: growth OD

Measured: normalized growth

CO[C@H]1CC(O[C@@H]2/C(C)=C/C[C@@H]3C[C@@H](C[C@]4(CC[C@H](C)[C@@H](C5CCCCC5)O4)O3)OC(=O)[C@@H]3C=C(C)/C(=N\O)[C@H]4OC/C(=C\C=C\[C@@H]2C)[C@]43O)O[C@@H](C)C1O (stereo not given in full)
inactive: S. cerevisiae deletion strains, locus YKL009W, strain mrt4, hits give low values 0.975 | S. cerevisiae deletion strains, locus YKL068W, hits give low values 1 | S. cerevisiae deletion strains, locus YKL085W, strain MDH1 (second series), hits give low values 0.997 | S. cerevisiae deletion strains, locus YKL085W, strain MDH1, hits give low values 0.997 | S. cerevisiae deletion strains, locus YKL160W, strain elf1, hits give low values 0.993 | S. cerevisiae deletion strains, locus YKL190W, strain CNB1, hits give low values 0.982 | S. cerevisiae deletion strains, locus YKR026C, strain gcn3, hits give low values 1.02 | S. cerevisiae deletion strains, locus YKR091W, strain srl3, hits give low values 1.01 | S. cerevisiae deletion strains, locus YLL001W, strain dnm1, hits give low values 0.974 | S. cerevisiae deletion strains, locus YLL026W, hits give low values 1.01 | S. cerevisiae deletion strains, locus YLL041C, strain sdh2, hits give low values 1.01 | S. cerevisiae deletion strains, locus YLR027C, strain aat2, hits give low values 1.01 | S. cerevisiae deletion strains, locus YLR058C, strain SHM2, hits give low values 0.987 | S. cerevisiae deletion strains, locus YLR102C, strain apc9, hits give low values 0.997 | S. cerevisiae deletion strains, locus YLR221C, strain rsa3, hits give low values 1.01 | S. cerevisiae deletion strains, locus YLR258W, strain gsy2, hits give low values 1 | S. cerevisiae deletion strains, locus YLR268W, strain sec22, hits give low values 0.928 | S. cerevisiae deletion strains, locus YLR320W, strain mms22, hits give low values 0.96 | S. cerevisiae deletion strains, locus YLR330W, strain CHS5, hits give low values 0.978 | S. cerevisiae deletion strains, locus YLR342W, strain FKS1, hits give low values 0.985 | S. cerevisiae deletion strains, locus YLR357W, strain rsc2, hits give low values 0.854 | S. cerevisiae deletion strains, locus YLR370C, strain arc18, hits give low values 0.993 | S. cerevisiae deletion strains, locus YLR371W, strain rom2, hits give low values 0.995 | S. cerevisiae deletion strains, locus YLR384C, strain iki3, hits give low values 1.01 | S. cerevisiae deletion strains, locus YLR418C, strain cdc73, hits give low values 0.936 | S. cerevisiae deletion strains, locus YML016C, strain PPZ1, hits give low values 0.995 | S. cerevisiae deletion strains, locus YML032C, strain rad52, hits give low values 0.987 | S. cerevisiae deletion strains, locus YML120C, strain ndi1, hits give low values 0.995 | S. cerevisiae deletion strains, locus YML124C, strain tub3, hits give low values 1 | S. cerevisiae deletion strains, locus YMR058W, strain fet3, hits give low values 1.02 | S. cerevisiae deletion strains, locus YMR078C, strain ctf18, hits give low values 0.986 | S. cerevisiae deletion strains, locus YMR125W, strain sto1, hits give low values 1.03 | S. cerevisiae deletion strains, locus YMR129W, hits give low values 1.02 | S. cerevisiae deletion strains, locus YMR205C, strain PFK2, hits give low values 0.997 | S. cerevisiae deletion strains, locus YMR223W, strain ubp8, hits give low values 0.993 | S. cerevisiae deletion strains, locus YMR231W, strain pep5, hits give low values 0.998 | S. cerevisiae deletion strains, locus YMR263W, strain SAP30, hits give low values 0.977 | S. cerevisiae deletion strains, locus YMR307W, strain GAS1, hits give low values 0.911 | S. cerevisiae deletion strains, locus YNL067W, strain RPL9B, hits give low values 0.988 | S. cerevisiae deletion strains, locus YNL071W, strain lat1, hits give low values 1.02 | S. cerevisiae deletion strains, locus YNL209W, strain ssb2, hits give low values 0.977 | S. cerevisiae deletion strains, locus YNL233W, strain BNI4, hits give low values 0.971 | S. cerevisiae deletion strains, locus YNL248C, strain rpa49, hits give low values 1.03 | S. cerevisiae deletion strains, locus YNL250W, strain rad50, hits give low values 0.967 | S. cerevisiae deletion strains, locus YNL271C, strain bni1, hits give low values 0.922 | S. cerevisiae deletion strains, locus YNL298W, strain CLA4, hits give low values 0.933 | S. cerevisiae deletion strains, locus YNL307C, strain MCK1, hits give low values 0.957 | S. cerevisiae deletion strains, locus YNL322C, strain KRE1 (second series), hits give low values 1.02 | S. cerevisiae deletion strains, locus YNL322C, strain KRE1, hits give low values 0.99 | S. cerevisiae deletion strains, locus YNR049C, strain mso1, hits give low values 0.984 | S. cerevisiae deletion strains, locus YNR052C, strain pop2, hits give low values 0.99 | S. cerevisiae deletion strains, locus YOL006C, strain TOP1, hits give low values 0.901 | S. cerevisiae deletion strains, locus YOL012C, strain htz1 0.49 | S. cerevisiae deletion strains, locus YOL147C, strain pex11, hits give low values 1.01 | S. cerevisiae deletion strains, locus YOR001W, strain rrp6, hits give low values 0.986 | S. cerevisiae deletion strains, locus YOR061W, strain CKA2, hits give low values 0.98 | S. cerevisiae deletion strains, locus YOR069W, strain VPS5, hits give low values 0.99 | S. cerevisiae deletion strains, locus YOR070C, strain gyp1, hits give low values 0.994 | S. cerevisiae deletion strains, locus YOR080W, strain dia2, hits give low values 1.02 | S. cerevisiae deletion strains, locus YOR083W, strain WHI5, hits give low values 1 | S. cerevisiae deletion strains, locus YOR106W, strain vam3, hits give low values 1.05 | S. cerevisiae deletion strains, locus YOR136W, strain idh2, hits give low values 0.974 | S. cerevisiae deletion strains, locus YOR144C, strain elg1, hits give low values 0.999 | S. cerevisiae deletion strains, locus YOR184W, strain ser1, hits give low values 0.991 | S. cerevisiae deletion strains, locus YOR231W, strain MKK1, hits give low values 0.962 | S. cerevisiae deletion strains, locus YOR265W, strain rbl2, hits give low values 0.995 | S. cerevisiae deletion strains, locus YOR270C, strain vph1, hits give low values 0.991 | S. cerevisiae deletion strains, locus YOR290C, strain snf2, hits give low values 1.04 | S. cerevisiae deletion strains, locus YOR316C, strain cot1, hits give low values 0.99 | S. cerevisiae deletion strains, locus YPL055C, strain LGE1, hits give low values 1 | S. cerevisiae deletion strains, locus YPL078C, strain atp4, hits give low values 1.03 | S. cerevisiae deletion strains, locus YPL240C, strain hsp82, hits give low values 1.01 | S. cerevisiae deletion strains, locus YPL241C, strain CIN2, hits give low values 0.979 | S. cerevisiae deletion strains, locus YPR119W, strain clb2, hits give low values 0.995 | S. cerevisiae deletion strains, locus YPR141C, strain kar3, hits give low values 0.992 | S. cerevisiae deletion strains, locus YPR163C, strain tif3, hits give low values 0.972 | S. cerevisiae deletion strains, locus YPR167C, strain met16, hits give low values 0.985 | S. cerevisiae deletion strains, strain wtn01, hits give low values 0.996 | S. cerevisiae strains, strain wild type, hits give low values 0.985
active: S. cerevisiae deletion strains, locus YJR066W, strain TOR1, hits give low values 0.659 | S. cerevisiae deletion strains, locus YKR001C, strain vps1, hits give low values 0.745 | S. cerevisiae deletion strains, locus YLR039C, strain RIC1, hits give low values 0.492 | S. cerevisiae deletion strains, locus YLR113W, strain HOG1, hits give low values 0.284 | S. cerevisiae deletion strains, locus YLR262C, strain YPT6 (second series), hits give low values 0.312 | S. cerevisiae deletion strains, locus YLR262C, strain YPT6, hits give low values 0.415 | S. cerevisiae deletion strains, locus YLR342W, strain FKS1 (second series), hits give low values 0.526 | S. cerevisiae deletion strains, locus YNL183C, strain NPR1, hits give low values 0.512 | S. cerevisiae deletion strains, locus YPL051W, strain arl3, hits give low values 0.8 | S. cerevisiae deletion strains, locus YPL106C, strain sse1, hits give low values 0.62 | S. cerevisiae deletion strains, locus YPL256C, strain CLN2, hits give low values 0.629

From PubChem BioAssay AID1159580 (chemical genetic matrix, 2015)
